Screening results (PubChem BioAssay)
hcDAF-12 act: H. contortus DAF-12 nuclear receptor activators, primary screen, cell-based, luminescence, HEK293, lit1-tk-luc reporter. HEK293 hcDAF-12 lit1-tk-luc reporter; 0% DMSO, 100% Δ7-dafachronic acid. activation, % at 6.8 µM. hit rate 1.4% among 370,000;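 active = activation above the mean of all tested compounds plus 3 SD, cut at about 5.5% in these data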;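 also: 100% = response to 3 µM Δ7-dafachronic acid high control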
DAX1 inh-1: DAX1 (NR0B1) inhibitors, primary screen, cell-based, HEK293, Gal4-DAX1, luciferase luminescence; HEK293 Gal4-DAX1 luciferase reporter; hit rate 0.99% among 340,000; Nuclear receptor subfamily 0 group B member 1 (Homo sapiens), P51843; AID 504766, 2011; inhibition, % at 6.75 µM;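 active = inhibition above the mean over all tested compounds plus 3 SD, cut at about 4.2% in these data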;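 also: 0% = DAX1-transfected cells with DMSO and 100% = empty-vector control cells with DMSO; inhibition shows as a rise in luminescence from relieved DAX1 repression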
Target sequence (P51843 207-470 limits assumed): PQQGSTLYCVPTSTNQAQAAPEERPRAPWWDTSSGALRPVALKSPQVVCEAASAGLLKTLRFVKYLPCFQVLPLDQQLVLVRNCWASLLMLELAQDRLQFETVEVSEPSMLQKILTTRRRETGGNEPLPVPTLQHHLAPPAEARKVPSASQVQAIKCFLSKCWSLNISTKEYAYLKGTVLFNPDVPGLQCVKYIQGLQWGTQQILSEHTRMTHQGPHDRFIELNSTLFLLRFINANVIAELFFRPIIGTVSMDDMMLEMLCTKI
ssDAF12 agonist: S. stercoralis DAF-12 nuclear receptor activators, primary screen, cell-based, luminescence, HEK293, GRIP1 co-expression, lit1-tk-luc | Nuclear hormone receptor DAF-12 (Strongyloides stercoralis) | HEK293 ssDAF-12/GRIP1 lit1-tk-luc reporter; % of 3 µM dafachronic acid response | activation, % at 6.8 µM | hit rate 1% among 370,000;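 active = activation above the mean over all tested compounds plus 3 SD, cut at about 0.9% in these data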;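 also: 0% = DMSO-only wells and 100% = 3 µM delta7-dafachronic acid wells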
hgDAF12 agonist: H. glycines DAF-12 receptor agonists, primary screen, cell-based, luminescence, HEK293, GAL4 fusion, UAS-luciferase; hit rate 1.8% among 370,000; HEK293 GAL4-hgDAF12 UAS-luciferase reporter, agonist luminescence; normalized to butyrate control; Nuclear hormone receptor DAF-12 (Heterodera glycines), GAL4 fusion; activation, % at 6.8 µM; AID 687014, 2013;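 active = activation above a cutoff set at the mean of all screened compounds plus 3 SD, cut at about 10% in these data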;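 also: 0% = DMSO wells and 100% = sodium butyrate wells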
DAX1 inh-2: DAX1 (NR0B1) inhibitors on StAR promoter, primary screen, cell-based, luminescence, SF-1 (NR5A1), full-length DAX-1 | inhibition, % at 6.8 µM | HEK293T StAR-luciferase reporter, SF-1/DAX-1 repression relief | hit rate 1.1% among 370,000;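 active = inhibition above the mean over all tested compounds plus 3 SD, cut at about 3.6% in these data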;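 also: 0% = DAX-1 cells with DMSO and 100% = cells lacking DAX-1 with DMSO; higher inhibition means more luminescence from relief of DAX-1 repression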
Active calls of the source: *; x = no result given. In the library only some 4.1% were active in any assay of this set; here they are far more common.

SMILES | hcDAF-12 act | DAX1 inh-1 | ssDAF12 agonist | hgDAF12 agonist | DAX1 inh-2
COC(=O)[C@H]1C[C@@]2(O)CN(S(=O)(=O)c3ccc(C)cc3)C[C@@]2(OC(=O)NCc2ccccc2F)C[C@H]1C(=O)OC | 0.8 | 2.0 | -0.4 | -1.6 | 1.1
CCOC(=O)c1c(N/N=C/c2cccnc2)n[nH]c1C | -0.2 | 5.3* | -1.4 | 3.1 | 0.3
Cc1c(/C=C/C(=O)c2cccs2)cnn1C | 0.8 | 1.9 | -0.4 | 6.3 | 1.4
CCCC(=O)N1CCC1(C)C(=O)Nc1cc(-c2ccccc2)nn1C (stereo unspecified) | 2.9 | x | 0.0 | 11.7* | 3.9*
COCCCN1C(=O)[C@H](CC(=O)NCc2ccc(OC)c(OC)c2)[C@]2(C(=O)OC)CCCCC=C12 | 4.2 | x | -0.6 | -0.4 | 0.0
CN1C2CCCC1CC(NC(=O)c1nn(C)c3ccccc13)C2 (stereo unspecified) | -1.7 | x | -1.1 | -0.1 | -0.2
CCCCN(C)C(=O)Cn1nc(Cc2ccncc2)c2ccccc2c1=O | -1.6 | 14.5* | -1.1 | -1.2 | 0.0
COC(=O)c1c(-c2ccccc2)csc1NC(=O)c1ccco1 | -0.5 | -0.1 | -1.0 | 10.8* | 2.9
CCCCC1(C)Nc2ccccc2-c2nc3ccccc3n21 (stereo unspecified) | 2.7 | 3.2 | 0.2 | 11.1* | 2.1
CSc1ccc(/C=C(\NC(=O)c2ccccc2)C(=O)NCCN2CCOCC2)cc1 | -0.8 | 5.2* | -0.6 | -0.2 | -0.1
Cc1cc(C)c(C#N)c(SCc2ccc(F)cc2)n1 | -0.3 | -0.3 | -1.3 | -3.8 | -0.1
COc1cccc(/C=C2\Oc3ccc(O)cc3C2=O)c1O | 6.0* | 0.6 | 1.8* | 6.8 | 4.0*
CCOc1ccccc1C(=O)N[C@H](C(=O)Nc1nc2c(s1)CCCC2)C(C)C | 2.9 | -0.1 | 4.1* | 5.8 | -0.1
CC(CNC(=O)COC(=O)c1cccnc1Cl)c1ccccc1 (stereo unspecified) | 1.4 | -1.0 | 1.2* | 5.0 | 3.1
COc1ccc(Nc2oc(-c3ccc(Cl)cc3)nc2C#N)cc1 | 3.2 | 0.7 | 0.0 | 11.5* | -0.4
CN(Cc1nc(-c2cccc(Cl)c2)no1)C1CCOCC1 | 2.5 | 0.3 | -0.7 | 12.0* | 2.0
Cc1ccc(C(=O)C(C)[n+]2cccc(C(N)=O)c2)cc1 (stereo unspecified) | -0.8 | 7.1* | -1.3 | -3.4 | 0.1
Cc1ccc(NC2=C/C(=N/S(=O)(=O)c3cccs3)c3ccccc3C2=O)cc1 | 5.8* | 0.0 | 0.3 | 6.6 | 0.2
CN(C)c1cccc2cccc(N(C)C)c12 | -1.3 | -1.0 | 0.0 | -1.0 | -0.5
Cc1ccc2c(c1)Oc1ccc([N+](=O)[O-])cc1C(=O)N2 | 6.1* | -0.9 | 0.1 | 2.4 | -0.5
COc1ccc(OC)c2sc(N3CCCCC3)nc12 | 0.4 | 1.1 | -0.9 | 10.6* | -0.7
CC(C)(C)c1ccc(C(=O)NCC(=O)N2CCCC2)cc1 | 2.0 | 0.1 | -1.1 | 2.3 | 0.6
Cc1cc(C)cc(NC(=O)c2ccc3nc[nH]c3c2)c1 | -1.1 | -1.5 | -1.8 | 5.7 | 0.5
Cc1cccc(OCC(=O)N2CCC(c3ccccc3)C2)c1 (stereo unspecified) | 3.2 | 0.9 | -1.1 | 10.5* | 1.5
COc1ccc(-n2c(SCC(=O)Nc3ccc(Oc4ccccc4)cc3)nnc2-c2cccnc2)cc1 | -2.4 | x | -2.1 | 1.8 | -1.0
SMILES | hcDAF-12 act | DAX1 inh-1 | ssDAF12 agonist | hgDAF12 agonist | DAX1 inh-2
O=C(N/N=C/c1ccc(Cl)cc1Cl)c1ccncc1 | -2.2 | 1.2 | -0.7 | 3.3 | -1.0
O=S(=O)(c1ccc(Cl)s1)N1CCC(c2cn3ccccc3n2)CC1 | -2.1 | x | -1.2 | -0.9 | -0.2
COc1cc(O)c([C@@H](CC(=O)N2CC(C)CC(C)C2)c2ccc3c(c2)OCO3)c(OC)c1 (stereo partly specified) | 3.4 | x | -1.3 | -3.1 | x
COc1cc(NS(=O)(=O)c2ccc(NC(=S)NC(=O)COc3ccccc3OC)cc2)nc(OC)n1 | -1.6 | 4.7* | -1.6 | -1.7 | -1.3
O=C(NCC1CCN(C(=O)C(=O)c2cc3ccccc3o2)CC1)c1ccc2c(c1)OCO2 | 0.9 | x | -1.6 | -0.2 | 1.3
CC(C)C1Cc2c(sc(NC(=S)NC(=O)c3ccccc3)c2C#N)CO1 (stereo unspecified) | 0.3 | 0.7 | -0.8 | 3.4 | 0.0
O=C(Nc1ccc(F)cc1)C(c1cc2ccccc2o1)N1CCN(c2cccc(C(F)(F)F)n2)CC1 (stereo unspecified) | 0.5 | x | 2.3* | -0.6 | 0.7
COc1ccc(Oc2c(Cl)cnn(-c3ccc(C(C)C)c(C)c3)c2=O)cc1 | 0.2 | x | -1.6 | -2.5 | x
Cc1csc(NC(=O)c2ccc(C)o2)n1 | 1.5 | 1.2 | 0.6 | 11.8* | 2.4
C[C@H](NC(=O)c1ccco1)C(=O)Nc1cccc([N+](=O)[O-])c1 | 0.6 | 5.3* | -1.8 | 2.9 | 0.4
Clc1cccc(NCc2ccccc2)n1 | 0.2 | 4.9* | -1.3 | 4.1 | -1.1
CC1CCC(NC(=O)c2ccc(CNc3c(NC4CCCCC4)c(=O)c3=O)cc2)CC1 (stereo unspecified) | -0.3 | 0.0 | 0.2 | 5.1 | 0.8
Cc1cc(C)cc(N(CC(=O)NC2CCC(C)CC2)S(=O)(=O)c2ccccc2)c1 (stereo unspecified) | 1.1 | x | -1.2 | 8.0 | 1.2
Cc1cccc(N2C(=O)C3C4C=CC(C5CC45)C3C2=O)n1 (stereo unspecified) | -1.1 | 3.8 | -0.4 | 2.3 | -0.3
Nc1ncccc1OCc1ccc(Br)cc1 | -1.2 | 0.7 | -1.9 | 11.0* | 0.3
Oc1oc(-c2ccc(Br)cc2)nc1/C=N/c1ccccn1 | 0.6 | 1.9 | -0.4 | 12.6* | 1.1
Cc1nc2sc(C(=O)NCc3ccncc3)c(N)c2c(C)c1Cl | -1.6 | x | -1.1 | 2.1 | 0.9
Cc1onc(-c2ccccc2)c1C(=O)N1CCCc2ccccc21 | 0.3 | -0.9 | 1.0* | 1.1 | 1.0
COc1ccc(/C=C/S(=O)(=O)NCCc2ccccc2)c(CNC(=O)OC(C)(C)C)c1 | -1.5 | x | -1.0 | 3.5 | -0.8
COc1ccc(S(=O)(=O)N(C)C[C@H]2Oc3ccc(NC(=O)c4ccncc4)cc3C(=O)N([C@H](C)CO)C[C@@H]2C)cc1 | -1.2 | -0.6 | 2.6* | -0.7 | 0.9
CCCN1CCS(=O)(=O)N(Cc2cn(Cc3ccc(Cl)cc3)nn2)C(C(=O)OC)C1 (stereo unspecified) | 3.3 | x | -1.3 | -0.1 | -0.9
